Bioassay records: PubChem, Broad Institute
PvdQ acylase: P. aeruginosa PvdQ acylase inhibitors, primary screen, biochemical, fluorescence, plate reader and imaging, single point | PvdQ acylase [Pseudomonas aeruginosa LESB58] | purified PvdQ acylase | inhibition, % at 10 µM | 340,000 tested, 0.063% active; in the data active = inhibition above about 30%, passing the limit was not always enough
SIRT5 inh: SIRT5 desuccinylase inhibitors, primary screen, biochemical, fluorescence imaging, single point, set 5; NAD-dependent protein deacylase sirtuin-5, mitochondrial (Homo sapiens), Q9NXA8; Purified SirT5, succinyl-peptide AMC, trypsin-coupled fluorescence; inhibition, % at 15 µM; 330,000 tested, 1.1% active; in the data active = inhibition above about 15%
dFosB act: activators of delta FosB homodimer, primary screen, biochemical, fluorescence polarization, TAMRA-CDK5 oligo, single point | purified delta FosB; percent of positive-control signal above neutral wells | activation, % at 25 µM | 340,000 tested, 0.99% active;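 active = mean activation above about 17%, with every replicate also reaching it, limit read from the data, passing the limit was not always enough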
FGF22 binding: binders of human FGF22 protein, primary screen, FGF22 synaptogenesis inhibitor project, biophysical, thermal shift, single point. AID 651658, 2012. Fibroblast growth factor 22 (Homo sapiens), Q9HCT0. activity (Tm shift, normalised), % at 9.99 µM. recombinant FGF22 thermal shift, SYPRO orange fluorescence; percent of sucrose octasulfate shift, DMSO zero. 340,000 tested, 1.5% active;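 active = mean Tm shift, scaled 0 neutral to 100 positive control, at about 1.3% or above, every replicate too, limit read from the data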
CDK5 inh: inhibitors of human CDK5/p35 kinase, primary screen, biochemical, single concentration | inhibition, % at 10 µM | Recombinant CDK5/p35, ADP-Glo luminescence, 60 min | 330,000 tested, 0.01% active | AID 488839, 2010 | Cyclin-dependent kinase 5 (Homo sapiens) + Cyclin-dependent kinase 5 activator 1 (Homo …;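 active = highest replicate inhibition of at least 50% and at least 75% of replicates reaching 50%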
Target sequence (Q00535 whole entry, looked up): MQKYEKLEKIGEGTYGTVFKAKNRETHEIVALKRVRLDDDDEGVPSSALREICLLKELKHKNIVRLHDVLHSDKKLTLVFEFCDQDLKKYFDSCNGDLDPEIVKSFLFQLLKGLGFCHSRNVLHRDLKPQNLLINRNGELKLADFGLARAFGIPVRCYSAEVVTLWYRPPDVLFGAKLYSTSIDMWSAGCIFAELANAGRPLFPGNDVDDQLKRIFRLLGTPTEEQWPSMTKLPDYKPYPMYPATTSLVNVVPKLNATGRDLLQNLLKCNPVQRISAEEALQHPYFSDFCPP
Target sequence (Q15078 whole entry, looked up): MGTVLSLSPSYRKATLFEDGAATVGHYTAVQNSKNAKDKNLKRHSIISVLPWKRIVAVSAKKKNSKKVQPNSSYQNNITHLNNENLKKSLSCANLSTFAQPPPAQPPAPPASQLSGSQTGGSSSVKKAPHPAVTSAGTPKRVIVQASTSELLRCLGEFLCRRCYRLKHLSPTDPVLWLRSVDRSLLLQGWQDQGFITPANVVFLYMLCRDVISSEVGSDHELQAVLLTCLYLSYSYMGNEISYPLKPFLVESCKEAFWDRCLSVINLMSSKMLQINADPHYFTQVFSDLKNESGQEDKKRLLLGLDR
PglD inh: C. jejuni PglD acetyltransferase inhibitors, primary screen, biochemical, DTNB colorimetric, single point | AID 602405, 2012 | purified PglD enzyme, DTNB colorimetric CoA detection | UDP-N-acetylbacillosamine N-acetyltransferase PglD (Campylobacter jejuni) | inhibition, % at 12.5 µM | 360,000 tested, 0.098% active; in the data active = inhibition above about 16%, passing the limit was not always enough
A number is an active result; i = inactive; nt = no result shown. Sampled rows, rich in hits. Any-hit rate of the full collection: about 2.8%.

SMILES | PvdQ acylase | SIRT5 inh | dFosB act | FGF22 binding | CDK5 inh | PglD inh
C/C=C/c1ccc([C@@H]2[C@@H](CN(C(=O)COC)C(C)C)N(C(C)=O)[C@H]2CO)cc1 | nt | 17 | nt | i | nt | i
COC1OC(c2ccccc2)=C(c2ccc(C(N)=O)cc2)c2ccc(F)cc21 (configuration not stated) | nt | 36 | nt | i | nt | nt
Cc1cccc(NC(=O)c2cc(-c3ccc(C)c(C)c3O)n[nH]2)c1 | i | i | 32.6 | i | i | i
CC(C)CC(NC(N)=O)C(=O)NCCc1ccc(Cl)cc1Cl (configuration not stated) | i | i | i | 44 | i | nt
O=C(C[C@@H]1C=C[C@H](NC(=O)CN2CCOCC2)[C@H](CO)O1)NC1CCCCC1 | nt | 17.9 | nt | i | nt | i
C[C@@H]1CN([C@@H](C)CO)S(=O)(=O)c2ccc(/C=C/c3ccccc3)cc2O[C@@H]1CN(C)C(=O)C1CC1 | nt | 17 | nt | i | nt | i
CCN(C(=O)COC(=O)CNC(=O)c1ccc2ccccc2c1)c1c(N)n(Cc2ccccc2)c(=O)[nH]c1=O | i | i | i | i | i | i
Cc1ccc(CC2S/C(=N/N=C/c3ccco3)NC2=O)cc1 (configuration not stated) | i | nt | i | i | i | nt
NCC(O)CN(c1ccccc1)c1ccccc1 (configuration not stated) | i | 38.1 | i | nt | i | nt
Cc1ccc(/C=C2\SC(=S)N(CCC(=O)NNC(=O)c3ccc(O)cc3)C2=O)cc1 | i | i | 144 | i | i | i
CC1=[N+](C)N(c2ccccc2)C(=O)C1N=Cc1c(Cl)cccc1Cl (configuration not stated) | i | i | i | 43 | i | i
COc1cccc(-c2cn(CC[C@H]3CC[C@@H](NC(C)=O)[C@@H](CO)O3)nn2)c1 | nt | i | nt | i | nt | i
CO[C@H]1CN(C)C(=O)c2ccc(NS(=O)(=O)CC(F)(F)F)cc2OC[C@@H](C)N(C)C[C@H]1C | nt | i | nt | i | nt | i
Cc1ccc(S(=O)(=O)Nc2ccc3c(c2)C(=O)N([C@@H](C)CO)C[C@@H](C)[C@@H](CN(C)S(=O)(=O)c2ccc(Cl)cc2)OCCCC[C@@H](C)O3)cc1 | nt | nt | nt | i | nt | i
NNC(=O)Nc1cccc(C(F)(F)F)c1 | i | 41.1 | i | i | i | i
C[C@@H]1CN([C@H](C)CO)C(=O)c2cc(C#Cc3ccccc3F)cnc2O[C@H]1CN(C)C(=O)C1CC1 | nt | i | nt | i | nt | i
CO[C@@H]1CN(C)C(=O)c2ccc(NC(=O)c3ccc4c(c3)OCO4)cc2OC[C@@H](C)N(CCC(F)(F)F)C[C@@H]1C | nt | i | nt | i | nt | i
COCC(=O)N1CC2(C1)[C@H](c1ccc(C3=CCCC3)cc1)[C@H](CO)N2C(=O)COC | nt | i | nt | i | nt | nt
CCOc1ccc(NC(=O)CC(=O)Nc2ccc(OCC)cc2)cc1 | i | i | i | i | i | i
COc1ccc(-c2cnnn2-c2ccc(NC(=O)/C=C/c3ccc(OC)c(OC)c3)cc2)cc1 | i | i | i | i | i | nt
C[C@H](CO)N1C[C@H](C)[C@@H](CN(C)C)Oc2ncc(-c3ccccc3F)cc2C1=O | nt | i | nt | i | nt | i
O=C(C[C@@H]1CC[C@@H]2[C@H](COC[C@@H](O)CN2C(=O)Nc2cc(Cl)cc(Cl)c2)O1)NCC1CCCCC1 | nt | i | nt | i | nt | i
Cc1ccc(-c2ccc([C@@H]3[C@@H](CO)N4CCCCN(S(=O)(=O)c5cccc(C)c5)C[C@H]34)cc2)cc1 | nt | 23 | nt | i | nt | i
Cc1c(Cl)cnc(NC(=O)COC(=O)CCC(=O)c2cccs2)c1Cl | i | i | i | 43 | i | nt
COc1ccc(-c2[nH]ncc2CN2CCCC(C(=O)c3cccc(OC)c3)C2)cc1 (configuration not stated) | i | 18 | i | i | i | i
SMILES | PvdQ acylase | SIRT5 inh | dFosB act | FGF22 binding | CDK5 inh | PglD inh
Cc1cccn2c(=O)c(C=NCCO)c(Nc3ccc(Cl)cc3)nc12 | nt | i | nt | 43.8 | nt | nt
Cc1ccc(NC(=O)COC(=O)Cc2c[nH]c3ccccc23)cc1C | i | i | i | i | i | i
O=C(Oc1ccc(Cl)c(Cl)c1)C1=CC=CN2CCS(=O)(=O)N=C12 | i | i | i | i | i | i
CC(C)CC#Cc1ccc2c(c1)O[C@H](CN(C)S(C)(=O)=O)[C@@H](C)CN([C@@H](C)CO)S2(=O)=O | nt | i | nt | i | nt | i
O=c1[nH]c2ccc(Cl)cc2c(O)c1Cc1ccccc1 | i | i | i | 44.3 | i | nt
COCC(=O)Nc1ccc2c(c1)OC[C@H](C)N(C(=O)NC(C)C)C[C@@H](C)[C@H](OC)CN(C)C2=O | nt | i | nt | i | nt | i
CC(C)c1cccc(C(C)C)c1NC(=O)CCl | i | 15.7 | i | i | i | nt
COc1ccc(S(=O)(=O)Nc2ccc3c(c2)C(=O)N([C@H](C)CO)C[C@H](C)[C@H](CN(C)Cc2ccc(C(F)(F)F)cc2)OCCCC[C@@H](C)O3)cc1 | nt | i | nt | i | nt | i
O=C(COC(=O)CNC(=O)c1ccccc1Cl)NC1CC1 | i | i | i | i | i | i
COCCSc1ccccc1C(=O)N1CCc2ccccc2C1 | i | i | i | 43 | i | i
CCN1CCc2c(sc(NC(=O)c3ccc(S(=O)(=O)N(C)CC4CCCO4)cc3)c2C(N)=O)C1 (configuration not stated) | i | 24 | i | i | i | i
C[C@H]1CN([C@@H](C)CO)C(=O)c2cc(C3=CCCCC3)cnc2O[C@@H]1CN(C)Cc1ccc(C(=O)O)cc1 | nt | i | nt | i | nt | i
COc1ccc(NC(=O)Nc2cccc3c2O[C@@H](CN(C)Cc2ccc(Oc4ccccc4)cc2)[C@@H](C)CN([C@H](C)CO)C3=O)cc1 | nt | i | nt | i | nt | i
COc1ccc(/C=N/NC(=O)CN(c2ccc(OC)cc2)S(=O)(=O)c2ccccc2)cc1 | i | i | i | i | i | nt
COCC(=O)Nc1ccc2c(c1)OC[C@H](C)N(CC1CCCCC1)C[C@H](C)[C@@H](OC)CN(C)C2=O | nt | i | nt | i | nt | i
CO[C@H]1CN(C)C(=O)c2ccc(NC(=O)NC(C)C)cc2OC[C@H](C)N(C)C[C@@H]1C | nt | i | nt | nt | nt | nt
O=C(c1cnccn1)N1CC(=O)N2[C@H](CO)[C@H](c3ccc(C#CC4CC4)cc3)[C@@H]2C1 | nt | i | nt | nt | nt | nt
O=C(c1cc(S(=O)(=O)N2CCCCC2)ccc1F)N1CCCCC1 | i | i | i | i | i | i
COc1ccc(C(CNC(=O)C(CC(C)C)NS(=O)(=O)c2ccc(C)cc2)N2CCOCC2)cc1 (configuration not stated) | i | 22 | i | i | i | i
CCCOc1ccc(-c2nn(-c3ccccc3)cc2/C=C2\SC(N)=NC2=O)cc1C | i | i | i | i | i | i
